# From the supplement of paper PMC7801607
# Tested on: Plasmodium berghei ANKA liver stage in HepG2-A16-CD81
# Test: % inhibition of liver stage parasite viability (luciferase); higher = more inhibition
# Details: 5 µM; 48 h
# Procedure: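 Single-concentration screen of the MMV Pandemic Response Box. P. falciparum NF54 asexual blood stages: pLDH assay, 72 h at 37 °C, 2 and 20 µM, n=2. Stage IV/V gametocytes (NF54): luciferase reporter (NF54-Pfs16-GFP-Luc, 48 h), ATP bioluminescence (24 h) and PrestoBlue (48 h) at 1 and 5 µM, n=1. P. berghei liver stage (luciferase in HepG2-A16-CD81, 48 h post infection) at 5 µM, n=4. All normalised to DMSO and kill controls as % inhibition.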
row,SMILES,% inhibition of liver stage parasite viability [%]
1,C[N+]1(C)CCCC(OC(=O)C(O)(c2ccccc2)c2ccccc2)C1 (stereo not drawn),34
2,COC(=O)Nc1nc2ccccc2[nH]1,30.8
3,CC(C)Oc1cccc(NC(=O)c2ccccc2C(F)(F)F)c1,23.7
4,O=C(NC12CC3CC(CC(C3)C1)C2)c1cc2ccccc2[nH]1,11.7
5,CN1C(=O)C(c2ccccc2)C(=O)N(c2ccccc2)c2cc(C(F)(F)F)ccc21 (stereo not drawn),7.89
6,C[C@@]1(O)[C@H](O)[C@@H](CO)O[C@H]1n1ccc2c(N)ncnc21,12.7
7,COc1ccccc1CN[C@H]1C2CCN(CC2)[C@H]1C(c1ccccc1)c1ccccc1,17.8
8,C[C@H]1CC[C@]2(NC1)O[C@H]1C[C@H]3[C@@H]4CC[C@H]5C[C@@H](O)CC[C@]5(C)[C@H]4CC[C@]3(C)[C@H]1[C@@H]2C,32
9,Nc1c(C(=O)NCc2ccco2)c2nc3ccccc3nc2n1CCN1CCCCC1,28.4
10,CCN1CCN(Cc2nc3ccc([N+](=O)[O-])cc3c(=O)n2-c2ccccc2F)CC1,14.3
11,COc1cc(C(C)(C)CCCC(C)C)cc(OC)c1OC,21
12,CCCCc1ccc(C(=O)O)nc1,19.3
13,NC1(C(=O)O)CCP(=O)(O)CC1 (stereo not drawn),19.9
